Drawing on PubChem BioAssay (NCI), this text covers growth for 28 compounds.

Molecules are shown by their SMILES. This is part of a sample that, as a whole, favours compounds with a hit. Of some 83,000 tested, about 20% had one in any assay.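 Negative percent growth values reflect cell death: -40 means 40% of the cells present at the start died, and -100 means all died.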 Unmarked numbers belong to inactive results. The source made the active and inactive calls. The calls were made as follows: active = growth percent below 10; inactive = the rest.

The assay concerns MCF7 breast. Nature of the assay: NCI-60 one-dose screen, 48 h (100 = growth as untreated, 0 = no growth, -100 = all killed). The note with it: 10 µM unless noted.
In the case of `CC(C)n1cnc2c(=S)nc[nH]c21`, the growth is 106%.
On to `COC(C(=O)[C@@H](O)[C@@H](C)O)[C@@H]1Cc2cc3cc(O[C@H]4C[C@@H](O[C@H]5C[C@@H](O)[C@H](O)C(C)O5)[C@H](O)C(C)O4)cc(O)c3c(O)c2C(=O)[C@H]1O[C@H]1C[C@@H](O[C@H]2C[C@@H](O[C@H]3C[C@@H](OC)[C@H](O)C(C)O3)[C@@H](O)C(C)O2)[C@H](O)C(C)O1` (stereo partly drawn), for which the growth is 11.5%.
Under `Cc1cccnc1NC(=S)Nc1ncccc1C` stands 82.9%; under `NC(=O)c1c(NC(=O)c2ccccc2)sc2c1CCC(=O)C2`, 4.2% (active).
Under `CCCC(=O)NC(c1ccc2c(c1)OCO2)c1ccc2cccnc2c1O` (stereo not drawn) stands 5.86% (active); under `CCCCNc1ccc(C#N)c(OCCN(CC)CC)c1`, 93.8%; under `Cc1ccccc1NC(=O)c1sc2nc(C)c(C(=O)/C=C/c3ccccc3)cc2c1N`, 9.97% (active).
Consider `COc1ccc(C(=O)Nc2ncc(Cc3ccc(F)cc3)s2)cc1`, for which the growth is 12.3%.
As for `COC(=O)c1c2c(c[n+]([O-])c1C)C(=O)C(NCc1ccccc1)=CC2=O`, the figure is -58.3% (active); as for `Cn1ccc2c3c(ccc21)CC3=O`, 107%.
`COc1ccc2c3c([nH]c2c1)C(=O)c1nc(C)ccc1C3=O`: the growth was 41%.
Under `COC(=O)c1c2c(c(C)[n+]([O-])c1C)C(=O)C=C(NCc1ccc(OC)cc1)C2=O` stands -55.1% (active).
For the compound `O=C1Nc2ccccc2[C@]12CC(c1ccccc1)=NN2`, the growth is 29.5%.
Under `CCOc1nc(-c2ccccc2)cc2c(O)c(C(=O)NN)[nH]c(=O)c12` stands 127%; under `CCN(CC)C(=S)SC(SC(=S)N(CC)CC)C(=O)c1nnn(-c2ccc([N+](=O)[O-])cc2)c1C`, 59.3%; under `CCOC(=O)/C=C1\S/C(=N\Nc2cc(=O)[nH]c3ccc(Cl)cc23)N(c2ccccc2)C1=O`, 34.3%.
As for `CCCc1cc(NC)nc(S(=O)(=O)CC)n1`, the growth was 92.1%.
Under `O=C(N/N=C/c1ccc(F)cc1)c1ccc(C(F)(F)F)nc1Nc1cccc(C(F)(F)F)c1` stands -18.6% (active); under `CCn1c(SCC(=O)c2ccc(Br)cc2)nnc1-c1ccncc1`, 92.6%; under `COC(=O)c1cc(-c2ccccc2)[nH]c1N/N=C/c1c(Cl)cccc1Cl`, -38.2% (active).
As for `O=C(Nc1nn(-c2ccc(Cl)cc2Cl)nc1-c1ccccc1)c1ccccc1`, the figure is 105%; as for `CC(=O)N(N=Nc1ccccc1)c1cccc2ccccc12`, 76.8%; as for `C#COc1cccc(Nc2ncnc3ncc(NC(=O)CCl)cc23)c1`, -0.408% [6.25 µM] (active).
Under `COc1cc(CNS(=O)(=O)c2ccc(C)cc2)ccc1OCc1cn(-c2ccc(Br)cc2)nn1` stands 88%; under `Nc1ncnc2c1N=C(c1ccc3c(c1)OCO3)CC(c1ccc([N+](=O)[O-])cc1)N2` (stereo not drawn), 63.2%.
With `COC(=O)c1cc(-c2ccc(OC)cc2)[nH]c1N/N=C/c1c(Cl)cccc1Cl`, the growth is 1.03% (active).
Under `CN(CCOc1ccc(C#N)cc1)CCOc1ccc(C#N)cc1` stands 211%.
As for `O=C(O)/C(=C\c1ccc(Cl)cc1)c1ccc(Cl)cc1`, the figure is 92.9%.
